From PubChem BioAssay (NCI)
About 83,000 compounds went through this panel and 20% of them were active in at least one assay; those are over-represented in the sample as a whole.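 Treatment: one concentration, 48 hours, 96-well format. Scoring: percent growth, with anything below 10 considered active.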 A number with no mark means an inactive call. Calls of active or inactive are those of the source.

Key:
Assay in all cases: NCI-60 one-dose screen, 48 h (100 = growth as untreated, 0 = no growth, -100 = all killed)
Conditions in all cases: 10 µM unless noted
NCI-H23 lung = tested on: NCI-H23 lung
NCI-H322M lung = tested on: NCI-H322M lung
HOP-62 NSCLC = tested on: HOP-62 NSCLC
NCI-H460 lung = tested on: NCI-H460 lung
HOP-92 NSCLC = tested on: HOP-92 NSCLC
NCI-H522 lung = tested on: NCI-H522 lung
A549/ATCC NSCLC = tested on: A549/ATCC NSCLC
786-0 renal = tested on: 786-0 renal
COLO 205 colon = tested on: COLO 205 colon
DU-145 prostate = tested on: DU-145 prostate
K-562 leukemia = tested on: K-562 leukemia
MALME-3M melanoma = tested on: MALME-3M melanoma
MDA-MB-231 breast = tested on: MDA-MB-231 breast
RXF 393 renal = tested on: RXF 393 renal
SF-268 CNS = tested on: SF-268 CNS
SF-295 CNS = tested on: SF-295 CNS
SF-539 CNS = tested on: SF-539 CNS
UACC-257 melanoma = tested on: UACC-257 melanoma
M14 melanoma = tested on: M14 melanoma
NCI-H226 lung = tested on: NCI-H226 lung

Row | Structure (SMILES) | growth (NCI-H23 lung) | growth (NCI-H322M lung) | growth (HOP-62 NSCLC) | growth (NCI-H460 lung) | growth (HOP-92 NSCLC) | growth (NCI-H522 lung) | growth (A549/ATCC NSCLC) | growth (786-0 renal) | growth (COLO 205 colon) | growth (DU-145 prostate) | growth (K-562 leukemia) | growth (MALME-3M melanoma) | growth (MDA-MB-231 breast) | growth (RXF 393 renal) | growth (SF-268 CNS) | growth (SF-295 CNS) | growth (SF-539 CNS) | growth (UACC-257 melanoma) | growth (M14 melanoma) | growth (NCI-H226 lung)
1 | Cn1cc(-c2csc(-c3c[nH]c4ccccc34)n2)c2cnccc21 | 85.5% | 90.2% | 8.92% (active) | -17.7% (active) | 72.7% | -39.6% (active) | 18% | -87% (active) | -37.3% (active) | 20.9% | -28.1% (active) | -79% (active) | -37.4% (active) | -84% (active) | 54.6% | -69.7% (active) | -88.4% (active) | 90.9% | -80.2% (active) | 
2 | COc1cc(/C=C/C(=O)c2ccc(F)cc2)ccc1OCCCCOc1ccc(/C=C/C(=O)c2c(C)nc3ccccc3c2C)cc1OC | 74.9% | 103% | 90.2% | 104% | 84.5% | 59.1% | 76.9% | 86.7% | 119% | 157% | 62.2% | 105% | 91.5% | -10.5% (active) | 127% | 98.8% | 138% | 70.3% | 103% | 
3 | O=C(Nc1nc2ccccc2s1)c1ccc(F)cc1 | 89.9% | 92.5% | 106% | 69.2% | 78.7% | 92.2% | 98.4% | 108% | 118% | 108% | 90% | 96.2% | 95.5% | 107% | 114% | 103% | 102% | 108% | 110% | 
4 | O=C(CSc1nnc(-c2cnccn2)n1-c1ccccc1)c1ccc(Cl)cc1 | 108% |  | 97.7% | 103% | 81.4% | 95.3% | 91.7% | 95.1% | 99.6% | 105% | 91.1% | 105% | 99.8% | 114% | 104% | 99.3% | 103% | 96% | 102% | 
5 | CCOC(=O)c1nn(-c2ccc(S(N)(=O)=O)cc2)c2nc(C)cc(=O)n12 | 98.5% | 102% | 102% | 109% | 95% | 100% | 102% | 96.5% | 114% | 108% | 102% | 106% | 102% | 104% | 103% | 103% | 97.8% | 112% | 104% | 
6 | Cc1cc(N2CCN(CC(=O)Nc3ccc4c(ccn4C)c3)CC2)nc(N2CCCCCC2)n1 | 99.9% | 92.9% | 80.2% | 101% | 60.5% | 73.3% | 85.3% | 93.8% | 81.1% | 94.2% | 65.6% | 93.6% | 101% | 86.2% | 102% | 98.9% | 110% | 91.9% | 98.7% | 
7 | O=c1scc(-c2ccc(C(F)(F)F)cc2)s1 | 89% | 90.5% | 92.3% | 102% | 81% | 67.5% | 79.1% | 90.3% | 131% | 110% | 99.9% | 115% | 104% | 87.4% | 100% | 85.6% | 111% | 82.9% | 104% | 
8 | CCCOC(=O)Nc1nc2ccc(SCC(C)C)cc2s1 | 46.4% | 44.1% | 40.7% | 29.1% | 48.4% | 24.1% | 34.3% | 40.4% | 11.6% | 57.8% | 20.8% | 38.7% | 62.7% | 28.2% | 52.7% | 32.4% | 26.9% | 58.7% | 34% | 
9 | N#C/C(=C\c1c(-c2ccccc2)[nH]c2ccccc12)C(N)=O | 85.4% | 104% | 87.4% | 92.2% | 65.1% | 83.3% | 89.5% | 98.7% | 92.8% | 108% | 24% | 93% | 71.6% | 122% | 97.3% | 99.7% | 71% | 105% | 68.9% | 
10 | Oc1c(Br)cc(Br)c2ccc(Cn3cc(-c4ccccc4C(F)(F)F)nn3)nc12 | 106% | 104% | 103% | 101% | 88.8% | 24.6% | 99.6% | 105% | 95.7% | 86% | 4.64% (active) | 89.6% | 109% | 60.1% | 94.1% | 104% | 97.3% | 79% | 94.6% | 
11 | O=C1/C(=C/c2cn(-c3ccccc3)nc2-c2ccccc2)SC(=S)N1C1CCCCC1 | 96.1% |  | 101% | 103% | 46.9% | 91.5% | 103% | 106% |  | 106% | 101% | 92.3% | 89.8% | 106% | 102% | 104% | 99.4% | 102% | 99.1% | 
12 | Cc1cn(-c2cc(NC(=O)c3cncc(C#Cc4cnc(N)c5ncccc45)c3)cc(C(F)(F)F)c2)cn1 | 43.5% | 83.4% | 70.9% | 71.2% | 43.3% | 52.2% | 88.1% | 71.6% | 28.4% | 93.7% | 5.81% (active) | 23.8% | 47.1% | 59.6% | 67.2% | 91% | 72.3% | 62.5% | 29.8% | 
13 | CC1=C2[C@@H](CC1)[C@]1(C)O[C@@](C(C)C)(C[C@H]1OC(=O)[C@H](C)O)[C@H]2OC(=O)/C=C/c1ccccc1 | 90.7% | 85.9% | 80.9% | 88.9% | 55.9% | 74% | 66.9% | 66.5% | 98.8% | 105% | 68.7% | 101% | 83.1% | 30.8% | 41% | 78.7% | 96.8% | 90.5% | 87.2% | 
14 | C=C1CC[C@@H]2[C@](C)(COC(C)=O)[C@H](OC(C)=O)CC[C@@]2(C)[C@@H]1CC(Nc1ccc(S(=O)(=O)Nc2ncccn2)cc1)C1=CCOC1=O (stereo not given in full) | 29.6% | 50.9% | 126% | 18.1% | 56.3% | -67.7% (active) | 44.7% | -10.1% (active) |  | 14.9% | 4.6% (active) | -4.93% (active) | -1.01% (active) | -70% (active) | 18.3% | 68% | -69% (active) | 16.6% | 4.76% (active) | 
15 | Cc1nc2sc(C(=O)Nc3cccc(Br)c3)c(N)c2cc1C(O)c1ccccc1 (stereo not given) |  | 61% | 47.5% | 4.9% (active) | 76.3% | 9.66% (active) | 20.4% | 36.2% | 16.6% | 23.8% | 7.97% (active) | 55% | 24.2% | 28.2% | 42.4% | 40.2% | 6.22% (active) | 38.8% | 16.7% | 61.7%
16 | O=C(/C=C/c1cccc(Cl)c1)c1ccc(Nc2nc(Nc3ccc(F)cc3)nc(Nc3ccc(Cl)cc3)n2)cc1 |  | 96.6% | 91.9% | 143% | 72.9% | 102% | 87.1% | 99.1% | 108% | 162% | 79.7% | 108% | 110% | -9.73% (active) | 163% | 61.9% | 142% | 100% | 94.9% | 118%
